# C diff growth = C. difficile growth inhibitors, primary screen, HTS | Clostridium difficile clinical isolate growth, OD600, 24 h; hits give low values | growth activity, negative = inhibition, % at 16 µg/mL (by protocol) | 0.25% of 86,000 active | AID 1259249, 2017;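 active means mean growth activity at or below -80% and every replicate also at or below -80%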;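 further: 0% = DMSO wells and -100% = levofloxacin 16 µg/mL wells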
# Pf Dd2 inh = P. falciparum Dd2 growth inhibitors, primary screen, SYBR Green fluorescence, single dose replicates; 72 h; hits give low values; activity change, % at 10 µM; 2.3% of 94,000 active; in the data active means activity change below about -80%
# T cruzi growth-1 = T. cruzi intracellular proliferation inhibitors, primary screen, cell-based, beta-gal Tulahuen parasites, NIH3T3 host, luminescence. T. cruzi beta-gal in NIH3T3, GalScreen luminescence, 90 h. inhibition, % at 8.34 µM. 5.9% of 77,000 active. AID 624255, 2012;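 active means mean inhibition above about 93%, with at least 55% of replicates each passing it, limit read from the data, passing the limit was not always enough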
# T cruzi growth-2 = T. cruzi intracellular proliferation inhibitors, confirmation, cell-based, NIH3T3 host, beta-gal parasite, luminescence, cherry-pick; shares compounds with T cruzi growth-1; T. cruzi beta-gal in NIH3T3, GalScreen luminescence, 90 h; inhibition, % at 8.35 µM; 72% of 5,600 active; AID 651739, 2012;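 active means mean replicate inhibition above about 95% and at least 55% of replicates individually reaching it, limit read from the data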
# T cruzi growth-3 = inhibitors of intracellular T. cruzi replication, confirmation, NIH3T3 host cells, beta-gal parasites, cherry-pick, set 2; shares compounds with T cruzi growth-1; T. cruzi beta-gal in NIH3T3, GalScreen luminescence, 90 h; inhibition, % at 2.09 µM; 21% of 5,600 active;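 active means mean inhibition above about 95%, with at least 55% of replicates also reaching it, limit read from the data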;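 further: plate controls were neutral control median for no effect and positive control median for full effect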
# NIH3T3 tox = cytotoxicity in mouse NIH/3T3 fibroblasts, confirmation, cytotoxicity control for T. cruzi proliferation inhibitor project, cell-based, cherry-pick, single point. shares compounds with T cruzi growth-1. NIH/3T3 viability, CellTiter-Glo ATP luminescence, 90 h. cytotoxicity (signal decrease), % at 8.35 µM. 14% of 5,600 active;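 active means mean signal decrease across replicates above about 35% based on untreated-well scatter, with enough replicates individually passing, limit read from the data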;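 further: 0% = median of neutral control wells and 100% = median of positive control wells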
# 3T3 cytotox 2 = NIH/3T3 fibroblast cytotoxicity, confirmation, cytotoxicity control, cell-based, cherry-pick, single point, set 2; shares compounds with T cruzi growth-1; NIH/3T3 viability, CellTiter-Glo ATP luminescence, 90 h; inhibition, % at 24.9 µM; 56% of 5,600 active; AID 651744, 2012;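 active means mean loss of cell viability signal at or above a set limit, and enough replicates individually reaching it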;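 further: 0% = median of neutral control wells and 100% = median of positive control wells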
# The depositor's hits bear a star; ? = inconclusive; · = no result shown. A selection: hits, their analogues and other compounds. The true share with any hit is near 6.7%.
SMILES,C diff growth,Pf Dd2 inh,T cruzi growth-1,T cruzi growth-2,T cruzi growth-3,NIH3T3 tox,3T3 cytotox 2
C[C@@H]1CCCCO[C@H](CN(C)C(=O)Nc2ccc(F)cc2)[C@@H](C)CN([C@H](C)CO)C(=O)c2cc(NC(=O)Cc3ccccc3)ccc2O1,1.4,-1.3,55.2,·,·,·,·
Cc1cc(C(=O)Nc2ccc3c(c2)C(=O)N(C)[C@@H]2CC[C@@H](CC(=O)N[C@@H](C)c4ccccc4)O[C@@H]2CO3)no1,-5.2,-64.1,30.5,·,·,·,·
OC[C@H]1[C@@H](c2ccc(C#CC3(O)CCCC3)cc2)[C@H]2CN(Cc3cccnc3)CCCCN21,0.0,23.1,103.3*,48.7,-42.7,1.9,4.5
C[C@@H]1CCCCO[C@@H](CN(C)C(=O)Nc2ccccc2)[C@H](C)CN([C@@H](C)CO)C(=O)c2cc(NC(=O)Nc3ccc4c(c3)OCO4)ccc2O1,4.7,13.2,33.0,·,·,·,·
COc1ccc(-c2ccc([C@H]3[C@@H](C#N)N(C(=O)C4CC4)[C@@H]3CO)cc2)cc1,-2.3,-33.3,105.6*,61.0,55.6,-7.2,37.3*
C[C@H]1CN([C@@H](C)CO)C(=O)c2cc(NC(=O)Nc3ccc(F)cc3)ccc2O[C@H]1CN(C)Cc1ccc(Cl)c(Cl)c1,20.7,18.2,63.1,·,·,·,·
CO[C@H]1CN(C)C(=O)c2cc(NC(=O)NC3CCCCC3)ccc2OC[C@@H](C)N(C)C[C@@H]1C,3.2,11.3,29.7,·,·,·,·
O=S(=O)(Cc1ccccc1)N1CCCCN2[C@H](CO)[C@H](c3ccc(-c4ccccc4)cc3)[C@@H]2C1,0.7,-9.9,104.2*,108.4*,29.5,-4.3,84.0*
C[C@@H]1CN([C@@H](C)CO)C(=O)c2cc(C#Cc3ccccn3)cnc2O[C@H]1CN(C)Cc1cccnc1,5.2,8.9,87.4,·,·,·,·
OC[C@@H]1[C@H](c2ccc(-c3ccc(F)cc3)cc2)[C@@H]2CN(Cc3ccncc3)CCCCN12,2.6,-20.6,97.8*,105.5*,45.2,36.9*,103.5*
O=C([C@H]1[C@H](CO)[C@H]2Cn3c(ccc(-c4ccccc4)c3=O)[C@H]2N1Cc1cocn1)N1CCCCC1,3.5,6.9,10.7,·,·,·,·
O=C(Nc1ccccc1)N1CCCCN2[C@H](C1)[C@H](c1ccc(C#Cc3ccccc3)cc1)[C@@H]2CO,-2.6,-3.8,105.9*,104.2*,45.1,10.5,39.2*
CN(C)C(=O)c1ccc(-c2ccc([C@@H]3[C@@H](CO)N(C(=O)C4CC4)[C@H]3C#N)cc2)cc1,1.1,-14.4,67.4,·,·,·,·
C[C@H]1CCCCO[C@H](CN(C)S(=O)(=O)c2ccccc2)[C@@H](C)CN([C@@H](C)CO)C(=O)c2cc(NC(=O)Cc3ccccc3)ccc2O1,·,-79.5,·,·,·,·,·
C[C@@H]1CCCCO[C@@H](CN(C)Cc2ccc(C(=O)O)cc2)[C@@H](C)CN([C@H](C)CO)C(=O)c2cc(N(C)C)ccc2O1,1.6,40.5,50.1,·,·,·,·
COc1ccc(S(=O)(=O)N(C)C[C@@H]2Oc3cc(C#CC4CCCC4)ccc3S(=O)(=O)N([C@@H](C)CO)C[C@@H]2C)cc1,7.1,-74.7,66.8,·,·,·,·
CCCNC(=O)Nc1ccc2c(c1)C(=O)N(C)C[C@H](OC)[C@@H](C)CN(C(=O)CC)[C@@H](C)CO2,-7.2,45.4,26.0,·,·,·,·
O=C(C[C@H]1CC[C@@H]2[C@H](COC[C@@H](O)CN2S(=O)(=O)c2ccc(Cl)cc2)O1)NCc1ccc(Cl)c(Cl)c1,·,-9.8,97.2*,104.2*,23.5,8.8,62.2*
COCC#Cc1ccc2c(c1)O[C@@H](CN(C)S(=O)(=O)c1ccc(F)cc1)[C@@H](C)CN([C@@H](C)CO)S2(=O)=O,7.9,-44.0,84.4,·,·,·,·
C/C=C/c1ccc2c(c1)O[C@H](CN(C)C(=O)Nc1ccc(C(F)(F)F)cc1)[C@H](C)CN([C@@H](C)CO)S2(=O)=O,3.4,-17.0,?,98.9*,61.9,45.9*,68.8*
CCCNC(=O)N1C[C@@H](O)COC[C@@H]2O[C@@H](CC(=O)N3CCCCC3)CC[C@H]21,·,4.1,1.9,·,·,·,·
C[C@H]1CCCCO[C@@H](CN(C)C(=O)Nc2ccccc2)[C@@H](C)CN([C@@H](C)CO)C(=O)c2cc(NC(=O)Cc3ccccc3)ccc2O1,·,7.4,27.1,·,·,·,·
